D2 antagonist: antagonists of human D2 dopamine receptor | P14416 | inhibition, % at 10 µM | hit rate 2% among 340,000 | AID 485344 | HEK293 TREx D2 cells, calcium flux, dopamine EC80; in the data active means inhibition above about 30%; inactive means below that, where a call was filed; further: 0% is about no effect
Target sequence (P14416 whole entry, looked up): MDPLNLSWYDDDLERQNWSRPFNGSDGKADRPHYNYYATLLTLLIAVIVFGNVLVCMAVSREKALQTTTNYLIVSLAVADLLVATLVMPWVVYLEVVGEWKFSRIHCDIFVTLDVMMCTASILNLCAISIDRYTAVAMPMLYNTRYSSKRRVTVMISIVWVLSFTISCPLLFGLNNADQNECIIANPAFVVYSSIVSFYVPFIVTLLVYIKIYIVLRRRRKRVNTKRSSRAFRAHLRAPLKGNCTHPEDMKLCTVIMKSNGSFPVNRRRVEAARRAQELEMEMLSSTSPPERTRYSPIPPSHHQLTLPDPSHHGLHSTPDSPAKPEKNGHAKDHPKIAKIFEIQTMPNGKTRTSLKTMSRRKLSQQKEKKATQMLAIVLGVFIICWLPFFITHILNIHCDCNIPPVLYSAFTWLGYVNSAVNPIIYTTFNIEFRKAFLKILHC
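Calcium mobilization kinetics were recorded at 1 s intervals in tetracycline-induced HEK293 T-REx D2 cells, first for 180 s after compound addition and then 180 s after EC80 dopamine.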
D2 ag-1: agonists of human D2 dopamine receptor (beta-arrestin); DiscoveRx PathHunter D2 beta-arrestin, luminescence, 90 min; 100% = 57 uM dopamine signal; activation, % (no concentration beside the values); hit rate 0.084% among 360,000; in the data active means activation above about 40%; inconclusive means between about 15% and that limit
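DiscoveRx PathHunter D2 beta-arrestin cells (2,100/well) attached overnight, then compound-stimulated 90 min at 37 C in HBSS/10 mM HEPES/0.1% Tween-20 buffer; beta-galactosidase complementation read by luminescence after 1 h at ambient temperature. Dopamine 57 uM final (EC100) as control.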
D2 ag-2: D2 dopamine receptor (human) agonism. HEK293 T-REx D2 cells, calcium flux agonist mode. activation, % at 2 µM. hit rate 0.53% among 340,000. AID 485358;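 active means activation over 3 SD above normal in the single-dose calcium agonist read, cut at about 30% in these data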; further: 0% is about no effect
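Agonism scored from kinetic calcium signal (1 read/sec, 180 s) following compound pin transfer, after a 10 s baseline. Cells: HEK293 Trex line expressing inducible D2 receptor coupled to calcium, dye-loaded after overnight culture at 30 C.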
D2 PAM-1: human D2 receptor positive allosteric modulation; P14416; DiscoveRx D2 beta-arrestin cells, luminescence, 90 min; 100% = 57 uM dopamine signal; potentiation, % (test concentration not listed); hit rate 0.23% among 360,000; AID 624464; in the data active means potentiation above about 50%; inconclusive means mostly about 30% to 49%
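PathHunter beta-arrestin assay in DiscoveRx D2 cells. Compounds were added with an EC20 of dopamine (50 nM final) for 90 min at 37 deg C. Luminescence was read 1 h after detection reagent, with 57 uM dopamine as the EC100 control.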
D2 PAM-2: positive allosteric modulators of human D2 dopamine receptor | P14416 | HEK293 T-REx D2, calcium flux, EC20 dopamine potentiation | potentiation, % at 10 µM | hit rate 0.34% among 340,000;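 active means potentiation over 3 SD above the plate norm, cut at about 30% in these data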; further: 0% is about no effect
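Potentiation of an EC20 dopamine calcium response is measured in a force-coupled, tetracycline-inducible Hek293 Trex D2 line. Compound-only kinetic reads over 180 s flag agonists before dopamine addition.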
Starred values were filed as active, the others as inactive; ? = inconclusive; · = no result shown. Hits are enriched below; roughly 2.4% of the tested compounds scored in any of these assays.

SMILES | D2 antagonist | D2 ag-1 | D2 ag-2 | D2 PAM-1 | D2 PAM-2
COc1ccc(S(=O)(=O)N2CCC(NC(=O)OCc3c(Cl)cccc3Cl)CC2)cc1 | 35* | -2 | 1 | -7 | 5
Cc1cccc(NS(=O)(=O)c2ccccc2)n1 | 31* | -2 | 0 | -2 | 7
COc1ccc(Br)cc1/C=N/NC(=O)CNC(=O)/C=C/c1ccccc1 | 76* | -2 | 0 | -41 | -26
COc1ccc(N2CCN(C(CNS(=O)(=O)c3cccs3)c3cccnc3)CC2)cc1 (stereo unspecified) | 12 | -2 | -1 | -4 | 26
COc1ccc(CC(=O)NNC(=O)c2ccc(NC(C)=O)cc2)cc1 | 6 | -4 | 1 | 2 | 10
Cc1cc(NC(=O)C2CCCN2C(=O)Nc2c(C)cccc2C)ccc1-n1cnnn1 (stereo unspecified) | 15 | -2 | 0 | -13 | 14
C=C(C)COc1ccc(-c2[nH]ncc2-c2ccc(OC)cc2)c(O)c1 | -14 | 2 | · | -5 | 9
O=C(CCN1CCN(c2ccccc2)CC1)c1ccc(Br)cc1 | -18 | 4 | 21 | -16 | -27
O=C(Nc1ccn(-c2ccccc2)n1)c1ccc(Cl)cc1 | 63* | -2 | -2 | -30 | -21
CN(C)CCN(Cc1ccc(Cl)cc1)c1ccccn1 | 59* | -3 | 1 | -22 | -21
O=S(=O)(Oc1ccc(C(=S)N2CCOCC2)cc1)c1ccc(Cl)cc1 | -8 | 0 | 1 | -1 | 5
Nc1nnc(-c2ccccc2F)s1 | 45* | -2 | 1 | -5 | 11
Cc1cc(C(=O)N2CCN(S(=O)(=O)c3ccccc3C#N)CC2)c(C)o1 | 23 | -4 | 0 | -4 | 20
O=C(Nc1cccc(Cl)c1)NC1CC2CCC(C1)N2Cc1ccco1 (stereo unspecified) | 64* | 1 | 1 | -4 | -35
Cc1cc(C(=O)CN2c3cccc4cccc(c34)S2(=O)=O)c(C)n1C | -7 | -2 | 0 | 0 | 0
C=CCn1c(Oc2cc(C)ccc2C)nc2c1c(=O)n(C)c(=O)n2C | 30* | 0 | -1 | 16 | 15
O=c1c2cnn(-c3ccc(Cl)cc3)c2ncn1Cc1ccc(Cl)cc1Cl | · | · | 1 | · | -2
COc1ccccc1/C=C\C(=O)NCC(=O)N/N=C/c1ccc(O)cc1O | 77* | -2 | -2 | -11 | -21
CC1CCCN(c2nc3c(c(=O)[nH]c(=O)n3C)n2CCSc2nc3ccccc3o2)C1 (stereo unspecified) | 6 | -3 | 1 | -3 | 12
CC(C)C(=O)Nc1ccc2nc(SCC(=O)N3CCc4ccccc43)sc2c1 | · | · | -2 | · | -7
OCCC1CN(Cc2cccc3nonc23)CCN1C1CCCCC1 (stereo unspecified) | 38* | -6 | -1 | -16 | -13
CSc1nc(C(=O)N2CCCC(N3CCN(c4ccccc4C)CC3)C2)cs1 (stereo unspecified) | 39* | -1 | 2 | -32 | -14
CCOC(=O)CCN(C(=O)Nc1ccccc1)C1CCCCC1 | · | 0 | · | -6 | ·
Cc1ccc(S(=O)(=O)N(C)C)cc1NC(=O)COC(=O)C1CCN(S(=O)(=O)c2cccs2)CC1 | 35* | -4 | 0 | -4 | 0
Cc1nn(Cc2ccc(Cl)cc2)c2sc(C(=O)O)cc12 | 32* | -5 | 0 | -7 | 0
SMILES | D2 antagonist | D2 ag-1 | D2 ag-2 | D2 PAM-1 | D2 PAM-2
Cc1cccc(CC(=O)NCC(=O)NCc2cc(=O)n(C)c(=O)n2C)c1 | 8 | -5 | 0 | -3 | -3
COc1cc(NC(=O)Nc2nc(C(N)CCc3ccccc3)cs2)cc(OC)c1OC (stereo unspecified) | · | 11 | · | -9 | ·
CC1(C)CC(=O)c2cc(C(=O)Nc3ccc(Br)cc3)c(=O)[nH]c2C1 | · | · | 0 | · | -6
O=C(O)c1cc(S(=O)(=O)Nc2cccc(Oc3ccccc3)c2)ccc1Br | 12 | -2 | -2 | -4 | 39*
O=C(NCCC1=CCCCC1)C1CCN(c2nnc(-n3cccc3)s2)CC1 | 48* | -4 | 0 | -1 | -8
Cc1ccc(C)c(Nc2nc(-c3ccncc3)nc3ccccc23)c1 | 36* | 5 | · | -4 | 13
Cc1noc(-c2ccc(Cl)cc2)c1C(=O)O/N=C(\N)c1ccc(C(C)(C)C)cc1 | · | 47* | · | 151* | ·
CC1=C(C#N)C(C)(C)C(C#N)=C(C)N1 | · | -4 | · | -1 | ·
COc1ccc(CNC(=O)Cn2c(=O)n3nc(-c4ccc(OC)cc4)nc3c3ccccc32)cc1 | · | · | -2 | · | -8
CC(CN1CCN(Cc2ccccc2)CC1)c1ccccc1 (stereo unspecified) | 0 | -4 | 0 | -64 | 1
COc1ccc(C(=O)CCc2ccccc2)cc1 | -17 | -4 | -1 | 0 | 1
O=C(Cn1cc(/C=N/O)c2ccccc21)N1CCOCC1 | 39* | -5 | 1 | -9 | -5
CC(=O)NC1CC2CCCC(C1)N2Cc1ccc(C)cc1 (stereo unspecified) | 54* | -4 | 0 | -67 | -26
O=C(NCCc1ccc(O)c(O)c1)C1COc2ccccc2O1 (stereo unspecified) | -5 | 41* | 1 | 1 | 12
CS(=O)(=O)N1CCN(c2ccccc2NC(=O)c2ccc(Cl)cc2)CC1 | -10 | 3 | 0 | 18 | -5
CN(C)/C=C1\C(=O)Nc2ccccc21 | -4 | -4 | 0 | -20 | -11
Cc1cccc(C)c1NC(=O)CN1C(=O)N(C)Cc2ccccc21 | 45* | 0 | 0 | -2 | -2
CCOC(=O)C1=C(CS(=O)(=O)c2ccccc2)NC(=O)NC1c1ccccc1OCC (stereo unspecified) | 36* | -2 | 0 | -3 | -12
CC(C)CNC(=O)C1(C)CCCCCN1Cc1ccccc1-c1ccccc1 (stereo unspecified) | · | -7 | · | -25 | ·
c1ccc(-c2nc3nonc3nc2-c2ccccc2)cc1 | 41* | ? | 1 | 74* | 12
Nc1nc(CN2CCN(Cc3ccccc3)CC2)nc(Nc2ccccc2)n1 | -1 | -3 | 0 | -21 | 9
COC(=O)c1c(NC(=O)C(C)C)sc2c1C(C(=O)OC)CC2 (stereo unspecified) | 0 | -3 | 0 | -7 | 47*
Cc1cc(=O)n2nc(N3CCCC(C(=O)NCc4ccco4)C3)sc2n1 (stereo unspecified) | 36* | 1 | 1 | -6 | -7
CC1(c2ccccc2Cl)NC(=O)N(CC(=O)Nc2ccc(N3CCCCC3)cc2)C1=O (stereo unspecified) | 35* | -3 | 1 | 1 | -8
Cc1cccc(Nc2nc3c(c(=O)n(C)c(=O)n3C)n2Cc2ccccc2)c1 | 8 | -5 | -1 | -16 | 46*

High-throughput results: PubChem BioAssay, National Center for Advancing Translational Sciences (NCATS)
